Drawing on ChEMBL document CHEMBL4296182, “CO-ADD screening of NIH NCI Diversity Set V”, this text covers Inhibition for 24 compounds.

One assay deals with Staphylococcus aureus. The assay is described as follows: Antibacterial activity against Staphylococcus aureus MRSA ATCC 43300 (CO-ADD:GP_020); MIC in CAMBH media using NBS plates, by Resazurin F(560/590). The assay is classed as functional. As to conditions: Concentration 20 uM, ASSAY_TEST Inhibition of Bacterial Growth, detection method Resazurin, Fluorescence (ex560/em590), MEDIA CAMHB, plate type 384well, CORNING #3640, time 18 hr. Background: Alamar Blue is a resazurin reagent that responds to reducing activity.

Another assay concerns Acinetobacter baumannii. The assay is described as follows: Antibacterial activity against Acinetobacter baumannii ATCC 19606 (CO-ADD:GN_034); MIC in CAMBH media using NBS plates, by Resazurin F(560/590). It counts as functional. Particulars: Concentration 20 uM, ASSAY_TEST Inhibition of Bacterial Growth, detection method Resazurin, Fluorescence (ex560/em590), MEDIA CAMHB, plate type 384well, CORNING #3640, time 18 hr.

In the next assay the test system is Escherichia coli. Nature of the assay: Antibacterial activity against Escherichia coli ATCC 25922 (CO-ADD:GN_001); MIC in CAMBH media using NBS plates, by Resazurin F(560/590). Particulars: Concentration 20 uM, ASSAY_TEST Inhibition of Bacterial Growth, detection method Resazurin, Fluorescence (ex560/em590), MEDIA CAMHB, plate type 384well, CORNING #3640, time 18 hr. It counts as functional.

The test system of the next assay is Klebsiella pneumoniae. As to conditions: Concentration 20 uM; ASSAY_TEST Inhibition of Bacterial Growth; detection method Absorption (OD600); MEDIA CAMHB; plate type 384well; NBS; CORNING #3640; time 18 hr.
A further assay relates to Candida albicans. As to conditions: 20 µM.
In a further assay the test system is Cryptococcus neoformans. Particulars: Concentration 20 uM; ASSAY_TEST Inhibition of Fungal Growth; detection method Resazurin; Absorption (OD600-OD570); plate type 384well; NBS; CORNING #3640.

For part of these data: Results with a measured potency or affinity are listed apart.

In the case of `Fc1ccc(-c2cc(-c3cccs3)cc(-c3ccccc3)n2)cc1`, the Inhibition – broadly, the change of the read-out against control, counted positive when it falls – in the assay on Staphylococcus aureus was 2.48%; with Acinetobacter baumannii, 12.33%; with Escherichia coli, -3.88%; in the assay with Klebsiella pneumoniae it was 7.87%; in the assay with Candida albicans, 6.36%; in the assay on Cryptococcus neoformans, -7.45%.
`Cc1cc(NC(=O)NC(=O)c2ccccc2NC(=O)C(C)N)ccc1Oc1ncc(Br)cn1.Cl` (centres undefined): the Inhibition was 19.83% in the assay with Staphylococcus aureus; -8.48% in the assay on Acinetobacter baumannii; 11.58% with Escherichia coli; 15.35% with Klebsiella pneumoniae; -1.4% with Candida albicans; -7.47% with Cryptococcus neoformans.
Regarding `Nc1ccc(C(=O)C(=O)c2ccc(N)cc2)cc1`, the Inhibition with Staphylococcus aureus is -28.54%; with Acinetobacter baumannii, -4.51%; in the assay with Escherichia coli, -16.8%; in the assay with Klebsiella pneumoniae, 1.88%; in the assay on Candida albicans, 2.62%; with Cryptococcus neoformans it was 25.61%.
As for `CC(C)(C)C(=O)/C=C/c1ccc(Oc2ccccc2)cc1`, the Inhibition was 7.11% in the assay on Staphylococcus aureus; -6.09% with Acinetobacter baumannii; -4.94% in the assay on Escherichia coli; 20.89% with Klebsiella pneumoniae; 4.03% in the assay on Candida albicans; -10.02% in the assay with Cryptococcus neoformans.
Consider `O=C(Nc1ccc(F)cc1)OCCOc1ccc(Br)cc1`, for which the Inhibition in the assay on Staphylococcus aureus is 6.52%; in the assay with Acinetobacter baumannii, 0.97%; in the assay on Escherichia coli, -0.96%; with Klebsiella pneumoniae it was 0.6%; with Candida albicans it was 2.88%; in the assay with Cryptococcus neoformans, 3.63%.
Regarding `CC1(C)CC[C@]2(C(=O)n3ccnc3)CC[C@]3(C)[C@H](C(=O)C=C4[C@@]5(C)C=C(C#N)C(=O)C(C)(C)[C@@H]5CC[C@]43C)[C@@H]2C1`, the Inhibition in the assay on Staphylococcus aureus is -14.27%; in the assay with Acinetobacter baumannii, -18.52%; with Escherichia coli, 7.42%; in the assay on Klebsiella pneumoniae, 10.75%; in the assay with Candida albicans, 4.81%; in the assay on Cryptococcus neoformans, -0.45%.
With `O=C1CCC(NC(=O)c2ccccc2)C(=O)N1` (centres undefined), the Inhibition in the assay with Staphylococcus aureus is 13.55%; in the assay on Acinetobacter baumannii, 6.82%; with Escherichia coli, 7.42%; in the assay with Klebsiella pneumoniae, 5.68%; in the assay with Candida albicans, 1.37%; in the assay on Cryptococcus neoformans, -6.13%.
For `Nc1ccc2c(c1)Cc1cc(Cl)c(Cl)cc1-2`, the Inhibition is 12.19% in the assay on Staphylococcus aureus; -1.44% with Acinetobacter baumannii; 15.96% in the assay with Escherichia coli; 4.46% in the assay with Klebsiella pneumoniae; 8.7% in the assay on Candida albicans; -5.33% with Cryptococcus neoformans.
With `c1ccc(-c2ccc3c(c2)NC(C2Nc4cc(-c5ccccc5)ccc4O2)O3)cc1` (centres undefined), the Inhibition in the assay on Staphylococcus aureus was 3.85%; in the assay with Acinetobacter baumannii, 1.02%; with Escherichia coli it was 2.77%; with Klebsiella pneumoniae it was 24.34%; in the assay on Candida albicans, -1.54%; with Cryptococcus neoformans, -14.91%.
As for `Cc1cc(NC(=O)c2ccccc2)c(Cl)cc1N`, the Inhibition was 13.14% with Staphylococcus aureus; 13.32% in the assay with Acinetobacter baumannii; 3.07% in the assay with Escherichia coli; 14.81% with Klebsiella pneumoniae; 3.76% with Candida albicans; -3.43% with Cryptococcus neoformans.
Take `CCOC(=O)c1c(C)c(C(=O)OCC)n(C)c1C`: the Inhibition is 8.23% in the assay on Staphylococcus aureus; 6.43% with Acinetobacter baumannii; -8.3% in the assay with Escherichia coli; 6.99% in the assay on Klebsiella pneumoniae; 4.68% in the assay with Candida albicans; 10.56% in the assay with Cryptococcus neoformans.
For the compound `Cn1c(N)c(/N=N/c2ccc(S(N)(=O)=O)cc2)c(=O)n(C)c1=O`, the Inhibition in the assay on Staphylococcus aureus is 19.52%; in the assay with Acinetobacter baumannii, 4.45%; in the assay on Escherichia coli, 15.26%; in the assay on Klebsiella pneumoniae, 20.82%; in the assay with Candida albicans it was 2.91%; in the assay on Cryptococcus neoformans it was -0.3%.
Take `c1ccc(-c2cc3ccccc3[nH]2)cc1` [2-PHENYL-1H-INDOLE]: the Inhibition is 0.91% in the assay with Staphylococcus aureus; -19.68% in the assay on Acinetobacter baumannii; 16.97% in the assay with Escherichia coli; 15.65% in the assay on Klebsiella pneumoniae; 3.85% in the assay on Candida albicans; -3.77% in the assay on Cryptococcus neoformans.
As to `O=C(Nc1ccc2ccccc2c1)c1cccc(F)c1`, the Inhibition in the assay with Staphylococcus aureus is -15.53%; with Acinetobacter baumannii, -12.84%; in the assay with Escherichia coli, 8.09%; with Klebsiella pneumoniae, 2.58%; in the assay with Candida albicans, 9.01%; in the assay on Cryptococcus neoformans, -2.23%.
As to `Cc1oc2c(c(C)nn2-c2ccccc2)c(=O)c1Cl`, the Inhibition with Staphylococcus aureus is -0.13%; in the assay with Acinetobacter baumannii, -6.85%; in the assay on Escherichia coli, 7.16%; in the assay with Klebsiella pneumoniae it was 9.65%; in the assay on Candida albicans, 14.3%; in the assay on Cryptococcus neoformans, 35.87%.
On to `CCC(C)(C)c1ccc(Oc2cccc(C(=O)O)c2)cc1`, for which the Inhibition was -8.99% in the assay on Staphylococcus aureus; 14.6% with Acinetobacter baumannii; -8.34% with Escherichia coli; 17.33% with Klebsiella pneumoniae; 8.87% with Candida albicans; -6.24% with Cryptococcus neoformans.
As to `CCCCOc1ccc(Nc2cc(Cl)ccc2C(=O)O)cn1`, the Inhibition in the assay with Staphylococcus aureus was 11.44%; with Acinetobacter baumannii, 0.16%; in the assay with Escherichia coli, 4.02%; in the assay on Klebsiella pneumoniae it was 9.69%; in the assay with Candida albicans, 10.4%; with Cryptococcus neoformans, -7.88%.
Regarding `Cc1ccccc1NC(=O)C(=O)Nc1ccccc1C`, the Inhibition with Staphylococcus aureus was 22.64%; with Acinetobacter baumannii, -12.42%; in the assay on Escherichia coli, 18.63%; in the assay on Klebsiella pneumoniae it was -3.39%; with Candida albicans, 6.51%; in the assay with Cryptococcus neoformans, 7.92%.
With `Clc1ccc(-c2nc(-c3cc4cc(Cl)ccc4o3)cs2)cc1`, the Inhibition was -3.66% in the assay on Staphylococcus aureus; 8.53% with Acinetobacter baumannii; 11.7% in the assay on Escherichia coli; 9.81% in the assay on Klebsiella pneumoniae; 1.45% in the assay on Candida albicans; -4.29% in the assay with Cryptococcus neoformans.
Regarding `CCN(CC)Cc1cc2[nH]c3c4ccc(Cl)cc4ncc3c2cc1OC`, the Inhibition with Staphylococcus aureus was 9.09%; in the assay with Acinetobacter baumannii it was 18.93%; in the assay on Escherichia coli it was -2.05%; in the assay with Klebsiella pneumoniae, 30.45%; in the assay on Candida albicans, -0.29%; in the assay with Cryptococcus neoformans it was -5.75%.
Regarding `Cc1ccc(Nc2ccc(N)cc2S(=O)(=O)O)cc1`, the Inhibition in the assay with Staphylococcus aureus is 11.37%; in the assay on Acinetobacter baumannii, 8.99%; with Escherichia coli it was -1.31%; in the assay on Klebsiella pneumoniae, 9.09%; in the assay with Candida albicans, 3.65%; in the assay with Cryptococcus neoformans, -9.37%.
Consider `Cc1ccc(/N=N/c2c(N)nn(-c3ccccc3)c2N)cc1`, for which the Inhibition in the assay on Staphylococcus aureus is 4.28%; with Acinetobacter baumannii, -1.05%; in the assay on Escherichia coli it was 11.08%; in the assay on Klebsiella pneumoniae, 11.62%; in the assay on Candida albicans, 9.14%; in the assay on Cryptococcus neoformans it was -17.06%.
For the compound `CCn1c2ccccc2nc2cc3c(cc21)c(Cl)c(=O)c1ccccc13`, the Inhibition is 25.73% with Staphylococcus aureus; 12.51% with Acinetobacter baumannii; 3.84% with Escherichia coli; 12.19% with Klebsiella pneumoniae; -1.37% in the assay on Candida albicans; -5.64% in the assay on Cryptococcus neoformans.
In the case of `NC(=O)c1ccc(Cl)c2ccccc12`, the Inhibition in the assay with Staphylococcus aureus was 11.2%; in the assay with Acinetobacter baumannii, -9.07%; in the assay on Escherichia coli it was 13.67%; in the assay on Klebsiella pneumoniae it was 7.47%; in the assay on Candida albicans it was 6.64%; in the assay with Cryptococcus neoformans, -4.82%.
